Columns and labels:
Assay in all cases: DAPPL (digital affinity profiling via proximity ligation, sequencing); 10 mM Tris-HCl pH 7.5, 50 mM NaCl, 1 mM DTT, 4% glycerol, room temperature, 30 min; GST-TFs on glutathione beads, 16-mer random dsDNA library, 0.1% formaldehyde crosslink after washing; high values mean tight binding
FLI1 = biological target: T1, FLI1 (Homo sapiens, UniProt Q01543 1-452); conditions: protein: recombinant; tags: N-terminal GST; dsDNA, one strand shown
T1 sequence: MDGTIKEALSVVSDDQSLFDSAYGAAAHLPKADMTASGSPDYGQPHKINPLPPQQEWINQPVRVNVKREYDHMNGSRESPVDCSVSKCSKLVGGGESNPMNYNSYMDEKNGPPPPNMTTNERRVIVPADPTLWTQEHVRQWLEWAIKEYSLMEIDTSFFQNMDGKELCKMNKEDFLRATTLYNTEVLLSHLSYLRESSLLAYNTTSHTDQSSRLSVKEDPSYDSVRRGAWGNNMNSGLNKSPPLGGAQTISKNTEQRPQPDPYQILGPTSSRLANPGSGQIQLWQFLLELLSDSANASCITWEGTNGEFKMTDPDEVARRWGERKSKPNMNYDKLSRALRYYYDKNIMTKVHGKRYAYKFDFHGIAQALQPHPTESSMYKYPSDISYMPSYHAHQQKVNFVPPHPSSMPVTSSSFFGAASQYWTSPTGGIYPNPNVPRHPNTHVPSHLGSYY
Outline: (§1)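 Human transcription factors were made in yeast as GST fusions, captured on glutathione beads and barcoded with DNA. With a tag-only sample included, the pool was incubated with 200 nmole of a random double-stranded 16-mer DNA library in Tris/NaCl/DTT/glycerol buffer at room temperature for 30 min, then crosslinked with 0.1% formaldehyde after washing, ligated by proximity, amplified and sequenced. For binding signal, each hexamer's read frequency for a factor is divided by its frequency for the tag-only sample.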

ELK1 = biological target: T2, ELK1 (Homo sapiens, UniProt P19419 1-428); conditions: protein: recombinant; tags: N-terminal GST; dsDNA, one strand shown
T2 sequence: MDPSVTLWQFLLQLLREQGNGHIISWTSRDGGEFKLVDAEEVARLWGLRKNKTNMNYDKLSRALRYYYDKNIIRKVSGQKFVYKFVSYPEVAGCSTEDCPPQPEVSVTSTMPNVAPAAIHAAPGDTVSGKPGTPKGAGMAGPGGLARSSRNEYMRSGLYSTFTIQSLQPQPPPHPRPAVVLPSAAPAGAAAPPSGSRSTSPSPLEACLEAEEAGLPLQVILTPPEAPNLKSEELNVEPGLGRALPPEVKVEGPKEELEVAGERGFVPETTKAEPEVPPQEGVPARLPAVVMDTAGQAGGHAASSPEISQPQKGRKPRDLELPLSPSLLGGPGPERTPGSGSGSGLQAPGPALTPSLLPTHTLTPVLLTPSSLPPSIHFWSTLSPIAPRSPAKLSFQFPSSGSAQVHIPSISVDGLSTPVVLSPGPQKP
Outline: as §1

GABPA = biological target: T3, GABPA (Homo sapiens, UniProt Q06546 1-454); conditions: protein: recombinant; tags: N-terminal GST; dsDNA, one strand shown
T3 sequence: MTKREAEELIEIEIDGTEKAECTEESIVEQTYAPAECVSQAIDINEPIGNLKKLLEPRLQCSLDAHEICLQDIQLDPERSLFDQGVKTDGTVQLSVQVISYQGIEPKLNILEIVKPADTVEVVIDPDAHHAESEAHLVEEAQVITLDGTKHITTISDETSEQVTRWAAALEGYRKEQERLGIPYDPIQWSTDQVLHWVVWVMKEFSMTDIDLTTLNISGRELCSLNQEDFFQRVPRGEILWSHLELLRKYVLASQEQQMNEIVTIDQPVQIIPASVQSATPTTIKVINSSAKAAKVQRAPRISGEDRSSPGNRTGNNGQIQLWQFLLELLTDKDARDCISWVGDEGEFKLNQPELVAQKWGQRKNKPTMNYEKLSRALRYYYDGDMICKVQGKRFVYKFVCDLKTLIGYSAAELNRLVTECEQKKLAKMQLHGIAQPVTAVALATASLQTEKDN
Outline: as §1

ERG = biological target: T4, ERG (Homo sapiens, UniProt P11308 1-479); conditions: protein: recombinant; tags: N-terminal GST; dsDNA, one strand shown
T4 sequence: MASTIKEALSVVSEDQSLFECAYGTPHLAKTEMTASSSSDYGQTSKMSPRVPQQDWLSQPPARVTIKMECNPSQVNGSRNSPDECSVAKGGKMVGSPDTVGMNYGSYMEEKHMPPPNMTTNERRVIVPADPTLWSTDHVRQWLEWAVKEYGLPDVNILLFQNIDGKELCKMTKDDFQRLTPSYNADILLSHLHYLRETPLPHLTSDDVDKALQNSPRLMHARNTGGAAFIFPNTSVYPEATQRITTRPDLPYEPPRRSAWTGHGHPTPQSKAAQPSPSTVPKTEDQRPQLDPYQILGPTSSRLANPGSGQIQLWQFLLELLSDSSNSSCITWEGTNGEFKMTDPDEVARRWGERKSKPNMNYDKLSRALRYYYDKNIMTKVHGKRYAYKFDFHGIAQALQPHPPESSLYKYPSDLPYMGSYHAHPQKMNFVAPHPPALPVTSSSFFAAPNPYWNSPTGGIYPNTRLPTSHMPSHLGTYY
Outline: as §1

ELF1 = ELF1 (Homo sapiens, UniProt P32519 1-619); conditions: protein: recombinant; tags: N-terminal GST; dsDNA, one strand shown
ELF1, sequence (P32519 whole entry): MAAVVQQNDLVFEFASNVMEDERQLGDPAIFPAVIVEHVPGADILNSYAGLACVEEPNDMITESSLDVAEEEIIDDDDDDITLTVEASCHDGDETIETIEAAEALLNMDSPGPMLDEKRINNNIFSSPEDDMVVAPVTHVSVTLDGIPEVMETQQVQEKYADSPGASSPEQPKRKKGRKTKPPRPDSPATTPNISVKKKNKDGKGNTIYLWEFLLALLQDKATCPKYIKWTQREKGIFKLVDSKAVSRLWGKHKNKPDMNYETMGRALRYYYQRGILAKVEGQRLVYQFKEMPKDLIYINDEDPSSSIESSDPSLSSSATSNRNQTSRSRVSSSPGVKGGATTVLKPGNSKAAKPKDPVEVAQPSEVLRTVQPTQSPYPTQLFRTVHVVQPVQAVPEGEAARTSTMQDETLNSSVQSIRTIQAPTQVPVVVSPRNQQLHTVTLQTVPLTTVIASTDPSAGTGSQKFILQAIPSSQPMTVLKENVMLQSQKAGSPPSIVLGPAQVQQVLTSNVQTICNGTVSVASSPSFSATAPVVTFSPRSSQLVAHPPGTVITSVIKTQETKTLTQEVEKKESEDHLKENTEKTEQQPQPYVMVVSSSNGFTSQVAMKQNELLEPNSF
Outline: as §1

EHF = biological target: T5, EHF (Homo sapiens, UniProt Q9NZC4 1-300); conditions: protein: recombinant; tags: N-terminal GST; dsDNA, one strand shown
T5 sequence: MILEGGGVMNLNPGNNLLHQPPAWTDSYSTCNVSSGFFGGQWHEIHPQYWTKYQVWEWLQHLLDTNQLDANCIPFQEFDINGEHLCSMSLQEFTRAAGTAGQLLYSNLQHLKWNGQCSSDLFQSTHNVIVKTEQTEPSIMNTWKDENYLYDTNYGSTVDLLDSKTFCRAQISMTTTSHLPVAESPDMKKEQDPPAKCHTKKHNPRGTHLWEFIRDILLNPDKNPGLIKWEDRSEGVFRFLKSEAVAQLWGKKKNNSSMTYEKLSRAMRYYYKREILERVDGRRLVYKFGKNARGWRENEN
Outline: as §1

SPIB = SPIB (Homo sapiens, UniProt Q01892 1-262); conditions: protein: recombinant; tags: N-terminal GST; dsDNA, one strand shown
SPIB, sequence (Q01892 whole entry): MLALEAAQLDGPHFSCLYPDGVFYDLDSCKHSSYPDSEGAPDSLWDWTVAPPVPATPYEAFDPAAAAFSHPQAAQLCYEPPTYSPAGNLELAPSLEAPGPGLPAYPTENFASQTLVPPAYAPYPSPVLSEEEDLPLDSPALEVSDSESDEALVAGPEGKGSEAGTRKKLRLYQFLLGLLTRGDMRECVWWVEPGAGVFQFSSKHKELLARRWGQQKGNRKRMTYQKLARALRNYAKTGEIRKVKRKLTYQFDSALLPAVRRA
Outline: as §1

FEV = biological target: T6, FEV (Homo sapiens, UniProt Q99581 1-238); conditions: protein: recombinant; tags: N-terminal GST; dsDNA, one strand shown
T6 sequence: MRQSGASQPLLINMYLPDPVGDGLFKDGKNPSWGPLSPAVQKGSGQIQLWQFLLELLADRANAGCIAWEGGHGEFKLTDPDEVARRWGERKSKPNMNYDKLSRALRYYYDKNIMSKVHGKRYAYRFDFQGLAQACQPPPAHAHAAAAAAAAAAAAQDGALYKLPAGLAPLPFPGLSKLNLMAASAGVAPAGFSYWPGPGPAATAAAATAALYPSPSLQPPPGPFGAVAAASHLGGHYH
Outline: as §1

ETV5 = ETV5 (Homo sapiens, UniProt P41161 1-510); conditions: protein: recombinant; tags: N-terminal GST; dsDNA, one strand shown
ETV5, sequence (P41161 whole entry): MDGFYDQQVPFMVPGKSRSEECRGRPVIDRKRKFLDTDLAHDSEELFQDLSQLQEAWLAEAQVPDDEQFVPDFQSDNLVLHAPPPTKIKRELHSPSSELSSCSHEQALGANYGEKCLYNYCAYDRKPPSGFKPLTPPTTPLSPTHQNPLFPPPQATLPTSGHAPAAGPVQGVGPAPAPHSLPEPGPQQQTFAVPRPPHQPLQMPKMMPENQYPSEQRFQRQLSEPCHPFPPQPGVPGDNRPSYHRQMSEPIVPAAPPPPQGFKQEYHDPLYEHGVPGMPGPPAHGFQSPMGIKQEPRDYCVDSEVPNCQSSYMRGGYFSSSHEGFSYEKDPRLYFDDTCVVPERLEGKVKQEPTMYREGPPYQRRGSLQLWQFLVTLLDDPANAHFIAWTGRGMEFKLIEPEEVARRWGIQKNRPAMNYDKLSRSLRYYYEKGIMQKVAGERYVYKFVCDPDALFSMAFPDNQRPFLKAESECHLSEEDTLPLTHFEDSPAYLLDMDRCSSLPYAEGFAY
Outline: as §1

HSF1 = HSF1 (Homo sapiens, UniProt Q00613 1-529); conditions: protein: recombinant; tags: N-terminal GST; chain copies: 3; dsDNA, one strand shown
HSF1, sequence (Q00613 whole entry): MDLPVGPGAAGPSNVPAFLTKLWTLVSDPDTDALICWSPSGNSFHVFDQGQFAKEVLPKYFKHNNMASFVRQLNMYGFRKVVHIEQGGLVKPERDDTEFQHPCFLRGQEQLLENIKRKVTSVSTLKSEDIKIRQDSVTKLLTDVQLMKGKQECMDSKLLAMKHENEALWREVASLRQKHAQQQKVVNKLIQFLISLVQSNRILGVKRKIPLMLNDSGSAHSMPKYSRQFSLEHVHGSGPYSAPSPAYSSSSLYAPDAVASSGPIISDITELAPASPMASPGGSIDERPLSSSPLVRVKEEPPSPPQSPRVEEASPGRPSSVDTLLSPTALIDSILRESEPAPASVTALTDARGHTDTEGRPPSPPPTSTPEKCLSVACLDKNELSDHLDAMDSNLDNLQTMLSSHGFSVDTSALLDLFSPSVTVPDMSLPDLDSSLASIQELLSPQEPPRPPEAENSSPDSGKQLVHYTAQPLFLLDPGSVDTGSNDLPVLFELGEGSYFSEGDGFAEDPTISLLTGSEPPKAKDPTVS
Outline: as §1

SPIC = biological target: T7, SPIC (Homo sapiens, UniProt Q8N5J4 1-248); conditions: protein: recombinant; tags: N-terminal GST; dsDNA, one strand shown
T7 sequence: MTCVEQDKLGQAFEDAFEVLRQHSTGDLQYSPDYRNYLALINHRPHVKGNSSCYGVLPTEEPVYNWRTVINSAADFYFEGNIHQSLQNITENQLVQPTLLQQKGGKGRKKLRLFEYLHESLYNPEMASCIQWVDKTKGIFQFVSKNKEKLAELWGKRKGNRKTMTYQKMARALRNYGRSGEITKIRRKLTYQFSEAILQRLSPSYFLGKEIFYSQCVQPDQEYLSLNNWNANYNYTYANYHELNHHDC
Outline: as §1

ELF4 = ELF4 (Homo sapiens, UniProt Q99607 1-663); conditions: protein: recombinant; tags: N-terminal GST; dsDNA, one strand shown
ELF4, sequence (Q99607 whole entry): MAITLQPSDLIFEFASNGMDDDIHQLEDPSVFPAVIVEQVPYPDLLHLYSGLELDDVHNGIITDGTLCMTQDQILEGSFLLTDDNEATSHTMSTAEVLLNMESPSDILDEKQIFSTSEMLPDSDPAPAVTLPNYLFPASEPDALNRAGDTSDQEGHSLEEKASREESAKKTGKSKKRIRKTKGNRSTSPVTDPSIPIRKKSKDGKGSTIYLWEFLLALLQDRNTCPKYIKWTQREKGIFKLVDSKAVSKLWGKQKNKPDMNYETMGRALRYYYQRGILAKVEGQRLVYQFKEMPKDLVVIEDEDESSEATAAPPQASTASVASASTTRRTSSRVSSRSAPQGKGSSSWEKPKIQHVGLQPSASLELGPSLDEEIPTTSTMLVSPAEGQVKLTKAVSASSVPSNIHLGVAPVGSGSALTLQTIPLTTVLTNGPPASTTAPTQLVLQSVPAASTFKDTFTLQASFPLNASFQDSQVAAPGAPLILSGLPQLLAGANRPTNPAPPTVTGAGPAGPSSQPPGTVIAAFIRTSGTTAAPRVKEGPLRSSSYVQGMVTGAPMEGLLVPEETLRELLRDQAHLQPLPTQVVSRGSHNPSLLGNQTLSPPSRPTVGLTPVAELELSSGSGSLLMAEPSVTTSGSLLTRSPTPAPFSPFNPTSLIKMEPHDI
Outline: as §1

ELK4 = biological target: T8, ELK4 (Homo sapiens, UniProt P28324-2 1-405); conditions: protein: recombinant; tags: N-terminal GST; dsDNA, one strand shown
T8 sequence: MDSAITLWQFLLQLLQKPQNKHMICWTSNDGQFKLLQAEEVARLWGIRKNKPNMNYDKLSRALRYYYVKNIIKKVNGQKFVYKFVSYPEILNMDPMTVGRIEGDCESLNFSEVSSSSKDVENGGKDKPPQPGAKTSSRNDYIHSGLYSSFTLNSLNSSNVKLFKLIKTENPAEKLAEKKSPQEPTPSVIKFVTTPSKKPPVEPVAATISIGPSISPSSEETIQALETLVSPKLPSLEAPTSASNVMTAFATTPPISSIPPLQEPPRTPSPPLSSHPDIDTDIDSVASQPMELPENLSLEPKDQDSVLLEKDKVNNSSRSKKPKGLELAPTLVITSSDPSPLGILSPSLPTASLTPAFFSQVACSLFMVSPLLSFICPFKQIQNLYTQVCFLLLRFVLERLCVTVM
Outline: as §1

ETV2 = biological target: T9, ETV2 (Homo sapiens, UniProt O00321 1-342); conditions: protein: recombinant; tags: N-terminal GST; dsDNA, one strand shown
T9 sequence: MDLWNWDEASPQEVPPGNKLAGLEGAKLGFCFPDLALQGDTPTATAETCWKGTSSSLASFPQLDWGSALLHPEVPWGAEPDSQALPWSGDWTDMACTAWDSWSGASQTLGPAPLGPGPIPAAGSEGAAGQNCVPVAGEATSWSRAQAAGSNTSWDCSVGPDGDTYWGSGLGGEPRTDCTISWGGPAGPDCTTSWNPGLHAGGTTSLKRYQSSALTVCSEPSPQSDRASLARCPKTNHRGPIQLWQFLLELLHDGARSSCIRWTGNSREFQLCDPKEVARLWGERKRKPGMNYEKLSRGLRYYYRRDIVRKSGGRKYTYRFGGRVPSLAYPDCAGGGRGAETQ
Outline: as §1

ELF3 = biological target: T10, ELF3 (Homo sapiens, UniProt P78545 1-371); conditions: protein: recombinant; tags: N-terminal GST; dsDNA, one strand shown
T10 sequence: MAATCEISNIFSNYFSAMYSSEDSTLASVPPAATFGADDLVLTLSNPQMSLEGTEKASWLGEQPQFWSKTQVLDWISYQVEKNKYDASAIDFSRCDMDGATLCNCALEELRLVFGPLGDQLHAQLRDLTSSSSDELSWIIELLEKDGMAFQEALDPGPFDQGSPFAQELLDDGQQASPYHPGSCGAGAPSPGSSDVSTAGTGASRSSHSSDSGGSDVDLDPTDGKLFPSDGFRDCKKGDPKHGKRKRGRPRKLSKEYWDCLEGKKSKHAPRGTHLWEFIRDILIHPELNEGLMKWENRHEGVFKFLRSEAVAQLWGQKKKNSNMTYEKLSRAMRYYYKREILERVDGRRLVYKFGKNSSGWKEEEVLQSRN
Outline: as §1

CRX = CRX (Homo sapiens, UniProt O43186 1-299); conditions: protein: recombinant; tags: N-terminal GST; dsDNA, one strand shown
CRX, sequence (O43186 whole entry): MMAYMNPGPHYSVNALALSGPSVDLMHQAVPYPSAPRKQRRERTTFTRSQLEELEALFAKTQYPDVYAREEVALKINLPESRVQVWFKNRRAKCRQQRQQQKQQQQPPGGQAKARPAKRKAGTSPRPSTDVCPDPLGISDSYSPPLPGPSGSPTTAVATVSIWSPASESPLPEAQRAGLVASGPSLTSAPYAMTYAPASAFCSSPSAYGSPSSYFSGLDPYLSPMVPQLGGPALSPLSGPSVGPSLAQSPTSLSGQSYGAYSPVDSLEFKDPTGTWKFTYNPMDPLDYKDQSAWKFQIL
Outline: as §1

ETV1 = ETV1 (Homo sapiens, UniProt P50549 1-477); conditions: protein: recombinant; tags: N-terminal GST; dsDNA, one strand shown
ETV1, sequence (P50549 whole entry): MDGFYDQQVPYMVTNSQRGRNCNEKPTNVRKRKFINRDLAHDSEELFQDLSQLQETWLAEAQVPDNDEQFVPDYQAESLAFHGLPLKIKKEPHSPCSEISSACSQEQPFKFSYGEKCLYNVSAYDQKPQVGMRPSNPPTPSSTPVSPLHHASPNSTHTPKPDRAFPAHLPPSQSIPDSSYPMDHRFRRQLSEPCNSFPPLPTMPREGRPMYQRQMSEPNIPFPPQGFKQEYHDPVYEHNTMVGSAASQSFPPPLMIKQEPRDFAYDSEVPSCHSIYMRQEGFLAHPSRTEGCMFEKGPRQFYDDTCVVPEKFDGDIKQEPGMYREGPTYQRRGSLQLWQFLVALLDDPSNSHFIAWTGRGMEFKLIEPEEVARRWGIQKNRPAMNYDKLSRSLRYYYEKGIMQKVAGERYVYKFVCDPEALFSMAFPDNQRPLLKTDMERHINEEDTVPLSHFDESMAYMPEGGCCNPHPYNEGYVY
Outline: as §1

What does the source list for TTGAGC?
binding signal (FLI1): 1.22 fold enrichment (6-mer frequency, TF over GST control); binding signal (ELK1): 1.01 fold enrichment (6-mer frequency, TF over GST control); binding signal (GABPA): 1.17 fold enrichment (6-mer frequency, TF over GST control); binding signal (ERG): 1.12 fold enrichment (6-mer frequency, TF over GST control); binding signal (ELF1): 1.02 fold enrichment (6-mer frequency, TF over GST control); binding signal (EHF): 1.06 fold enrichment (6-mer frequency, TF over GST control); binding signal (SPIB): 1.11 fold enrichment (6-mer frequency, TF over GST control); binding signal (FEV): 1 fold enrichment (6-mer frequency, TF over GST control); binding signal (ETV5): 1.03 fold enrichment (6-mer frequency, TF over GST control); binding signal (HSF1): 1.03 fold enrichment (6-mer frequency, TF over GST control); binding signal (SPIC): 1.18 fold enrichment (6-mer frequency, TF over GST control); binding signal (ELF4): 1.06 fold enrichment (6-mer frequency, TF over GST control); binding signal (ELK4): 1.04 fold enrichment (6-mer frequency, TF over GST control); binding signal (ETV2): 1.07 fold enrichment (6-mer frequency, TF over GST control); binding signal (ELF3): 1.13 fold enrichment (6-mer frequency, TF over GST control); binding signal (CRX): 1.28 fold enrichment (6-mer frequency, TF over GST control); binding signal (ETV1): 1.1 fold enrichment (6-mer frequency, TF over GST control)

— PMC7862700, “An all-to-all approach to the identification of sequence-specific readers for epigenetic DNA modifications on cytosine”
